In PubChem BioAssay (NCI) one finds growth data, which are given here for 8 compounds.

Experiment in all cases: NCI-60 one-dose screen, 48 h (100 = growth as untreated, 0 = no growth, -100 = all killed)
What all share (conditions): 10 µM unless noted

The test system of assay [1] is HCT-15 colon.
The test system of assay [2] is HT29 colon.
The test system of assay [3] is SNB-75 CNS.
For assay [4], the system named is SNB-19 CNS.
The test system of assay [5] is U251 CNS.
Assay [6] deals with SK-MEL-5 melanoma.
Assay [7] relates to UACC-62 melanoma.
Assay [8] has as its system LOX IMVI melanoma.
The subject of assay [9] is SK-MEL-28 melanoma.
For assay [10], the system named is SK-MEL-2 melanoma.
The subject of assay [11] is EKVX NSCLC.
Assay [12] deals with SN12C renal.
The subject of assay [13] is UO-31 renal.
The test system of assay [14] is TK-10 renal.
Assay [15] deals with ACHN renal.
Assay [16] concerns CAKI-1 renal.
Assay [17] relates to A498 renal.
For assay [18], the system named is CCRF-CEM leukemia.
The test system of assay [19] is MOLT-4 leukemia.
Assay [20] has as its system PC-3 prostate.

Compounds without any hit were thinned out: in the full panel of roughly 83,000, 20% have a hit.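 Single-concentration screen, 48 h exposure, 96-well plates. Endpoint: percent growth. Below 10 = active.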 Values without a mark were called inactive. Activity calls are given as the source filed them.

As for `O=C1CN2CCC1C/C2=C\c1ccnc2c(Cl)cccc12` (configuration not stated), the growth in [1] is 82.6%; in [2], 106%; in assay [3] it was 85.5%; in assay [4] it was 98.2%; in [5], 98.4%; in assay [6], 108%. The growth in [7] is 90.5%; in [8] it was 96%; in assay [9], 127%; in [10], 85.8%; in assay [11] it was 95.7%; in assay [12], 94.3%. For the same compound, the growth is 75.5% in assay [13]; 127% in [14]; 91.2% in [15]; 93.9% in assay [16]; 159% in [17]; 96.8% in [18]. Besides, the growth in assay [19] was 97.1%.

As to `COc1ccc(Sc2ccc3[nH]c(=O)nc(N)c3c2)cc1`, the growth was 103% in assay [1]; 106% in [2]; 91.3% in assay [3]; 94.1% in assay [4]; 94.3% in [5]; 103% in [6]. Besides, the growth in [7] was 105%; in [8] it was 99.7%; in [9] it was 104%; in [10], 104%; in assay [11] it was 95.5%; in assay [12], 101%. The growth in [13] was 99.2%; in assay [14] it was 105%; in assay [15], 107%; in [16] it was 106%; in [17], 98.6%; in assay [18] it was 95.3%. In assay [19], the growth is 97.7%.

For the compound `CCCCCCCCCCCCCCCC[N+]1(C)CCOCC1`, the growth in [1] is 40.4%; in assay [2], 1.36% (active); in assay [3], 11.7%; in assay [4], -29.1% (active); in assay [5], -84.8% (active); in assay [6], 40%. For the same compound, the growth is 46.9% in [7]; -79% (active) in assay [8]; 86% in [9]; 57.7% in assay [10]; 64.1% in assay [11]; 15.4% in assay [12]. In addition, the growth in [13] is 59.6%; in assay [14], -36.8% (active); in [15], 62.8%; in [16] it was 76.3%; in assay [17] it was 48.8%; in [18], -42.1% (active). Further, in assay [19], the growth was -57.8% (active).

With `O=C1C(N2CCOCC2)=Cc2cccc3cccc1c23`, the growth in assay [1] was 92.6%; in assay [2], 92.4%; in assay [3], 86.9%; in [4], 92.4%; in [5] it was 92.8%; in assay [20], 95.4%. In addition, the growth in assay [7] is 91.2%; in assay [8], 101%; in [9] it was 97.5%; in assay [10] it was 110%; in assay [11], 60.9%; in assay [12], 106%. In addition, the growth is 88.9% in [13]; 98% in assay [14]; 96.3% in [15]; 108% in assay [16]; 84.3% in [17]; 102% in assay [18]. In assay [19], the growth was 18.2%.

Consider `Cc1ccc(C)c2c1sc1nc3nc4sc5ccccc5n4c(=N)c3c(=O)n12`, for which the growth was 102% in [1]; 104% in assay [2]; 73.7% in assay [3]; 89.4% in assay [4]; 107% in assay [5]; 94.6% in [6]. Further, the growth in [7] was 120%; in assay [8], 92.6%; in [9] it was 110%; in assay [10], 121%; in assay [11], 95.7%; in [12], 105%. The growth in assay [13] was 78.1%; in assay [14] it was 162%; in assay [15] it was 99.1%; in assay [16], 106%; in assay [17], 69.1%; in [18], 81.1%. In addition, the growth in assay [19] is 104%.

Take `COc1cc(-c2nc(Nc3nc4ccccc4[nH]3)nc(N)c2C#N)cc(OC)c1OC`: the growth in assay [1] was 59.1%; in assay [2], 32%; in assay [3], 29.2%; in [4], 69.2%; in assay [5] it was 56.8%; in assay [20] it was 44.7%. Also, the growth was 44.5% in assay [7]; 69.5% in assay [8]; 72% in assay [9]; 59.2% in assay [10]; 74.5% in assay [11]; 92.8% in [12]. Further, the growth in [13] is 69.9%; in [14], 80.6%; in [15] it was 61.7%; in [16], 56.9%; in assay [18] it was 70.1%.

As to `COC(=O)c1ccc(C(=O)Nc2ccccc2N)cc1`, the growth in assay [1] is 83.9%; in assay [2], 86.9%; in assay [3] it was 78.4%; in assay [4] it was 85.6%; in assay [5] it was 72.1%; in [20], 65.3%. Also, the growth is 61.2% in [7]; 97.7% in assay [8]; 94.6% in assay [9]; 63% in assay [10]; 62.9% in assay [12]; 36.7% in assay [13]. Also, the growth was 88.6% in assay [15], 80.5% in [17], 4.59% (active) in assay [18] and 30.4% in assay [19].

`Clc1ccc(Nc2nc(Nc3ccccc3)nc(Nc3ccc(-c4cc(-c5ccc(Cl)cc5)on4)cc3)n2)cc1`: the growth in [1] is 43.1%; in assay [2], -2.96% (active); in assay [3], 16.6%; in [4], 76.7%; in [5] it was 48.5%; in assay [6], 86%. The growth in assay [7] is 53.3%; in assay [8], 32.5%; in assay [9] it was 77.7%; in [10] it was 64.2%; in [11], 69.5%; in [12], 64%. Further, the growth in assay [13] is 41.7%; in assay [14], 52.8%; in assay [15], 47.1%; in assay [16], 48.2%; in assay [17] it was 43.9%; in [18], 70.5%. For the same compound, the growth in assay [19] was 52.2%.
